Source: PubChem
Rab9 promoter act – Rab9 promoter activation. Huh7 Rab9 promoter-luciferase reporter, luminescence, 24 h. Potency, µM (titrated, usually from 9.22 µM), actives largely listed as activators. actives 2.8% (n = 320,000). AID 485297; also: nearly all actives have a fitted effect of over 60% in size
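Luminescence from Amplite-detected luciferase (10 minutes, ambient) reports Rab9 promoter activation. Before that, stable Rab9-luciferase Huh7 cells (1500/well, reduced-serum OP-MEM I plus 10% FBS) were exposed to compound for 24 hours at 37C.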
FLuc modulator – counter-screen for miR-21 project: firefly luciferase inhibitors or activators | Potency, µM (doses to about 57.5 µM), actives largely listed as inhibitors | purified FLuc, Km substrates, luminescence inhibition | actives 6.9% (n = 360,000); also: nearly all actives have a fitted effect of over 55% in size
Target sequence (P08659 whole entry, looked up): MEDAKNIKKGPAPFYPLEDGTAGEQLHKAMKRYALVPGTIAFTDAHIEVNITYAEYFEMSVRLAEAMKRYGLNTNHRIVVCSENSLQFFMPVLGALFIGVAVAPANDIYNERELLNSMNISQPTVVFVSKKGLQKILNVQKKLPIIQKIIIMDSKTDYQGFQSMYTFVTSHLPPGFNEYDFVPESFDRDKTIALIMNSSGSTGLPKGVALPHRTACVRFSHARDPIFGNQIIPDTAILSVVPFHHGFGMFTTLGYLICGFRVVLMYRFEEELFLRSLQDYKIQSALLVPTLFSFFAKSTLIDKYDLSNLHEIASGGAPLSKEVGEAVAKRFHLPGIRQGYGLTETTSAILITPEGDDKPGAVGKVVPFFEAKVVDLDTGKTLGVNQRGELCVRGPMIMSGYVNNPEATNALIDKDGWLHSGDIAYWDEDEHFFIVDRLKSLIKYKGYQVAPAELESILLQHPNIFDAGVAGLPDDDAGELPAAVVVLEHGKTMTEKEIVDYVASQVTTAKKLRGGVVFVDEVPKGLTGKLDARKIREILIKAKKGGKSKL
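Purified P. pyralis luciferase (10nM final) with 10uM D-luciferin and 10uM ATP (Km levels) in 50mM Tris acetate pH 7.5, 10mM Mg acetate, 0.01% Tween-20, 0.05% BSA; qHTS 6-point titration, ~60 µM downward; luminescence read.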
ELG1 genotox – inducers of genotoxicity in HEK293T ELG1-luciferase cells | HEK293T ELG1-luciferase reporter, luminescence, 16 h | Potency, µM (highest dose often 46 µM), hits mostly activators | actives 1.3% (n = 330,000) | AID 504466; also: nearly all actives have a fitted effect of over 60% in size
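HEK293T cells expressing luciferase-tagged ELG1 were exposed to compound or DMSO vehicle for 16 hr at 37 °C and 5% CO2. Luciferase activity was then measured with ONE-Glo after 30 min at room temperature.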
NPC1 prom act – activators of NPC1 promoter | Huh7 NPC1 promoter luciferase reporter, 24 h | Potency, µM (top dose mostly 9.22 µM), hits mostly activators | actives 2.4% (n = 320,000); also: nearly all actives have a fitted effect of over 60% in size
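Luminescence read-out of NPC1 promoter-driven luciferase in stably transfected Huh7 cells; compounds delivered in DMSO and left 24 h at 37C, 5% CO2, qHTS titration format.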
ELG1 DNA repair – ELG1-dependent DNA repair inhibition; AID 504467; HEK293T ELG1-luciferase reporter, luminescence, 16 h; DNA damage induced by 5-fluorouridine; actives 2.3% (n = 330,000); Potency, µM (titrated, usually from 46.1 µM), usual class: inhibitors; also: nearly all actives have a fitted effect of over 55% in size
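Quantitative HTS, concentration-response format. 2,000 cells/well co-treated with 5-fluorouridine and compound, 16 hr in 5% CO2 at 37 °C; ONE-Glo luminescence read after 30 min.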
SMN2 splice up – SMN2 splice variant enhancement; HEK293 SMN2-luciferase splicing reporter, luminescence, 30-36 h; Potency, µM (top dose mostly 46.1 µM), usual class: activators; actives 2.8% (n = 210,000); AID 1458; also: nearly all actives have a fitted effect of over 55% in size
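HEK293 cells carry an SMN2 […]–luciferase reporter in which exon 7 inclusion puts luciferase in frame. Cells were plated 10-12 h before compound addition, then incubated 30-36 h at 37C. ONE-Glo luminescence was read; sodium butyrate at 4.5 mM final served as control.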
A number is an active result; 0 = inactive; ? = inconclusive; - = no result given. Rows were chosen to be rich in hits. Some 9.4% of all compounds tested hit in one or more screens of this group. Calls follow the shape of the dose curve; as a rule, active = well fitted curve in the direction sought with a large enough effect; inconclusive = small, poorly fitted or top-dose-only effect, or another doubt; inactive = no such curve, though single readings can be large; an effect the other way counts as inactive or inconclusive.

SMILES | Rab9 promoter act | FLuc modulator | ELG1 genotox | NPC1 prom act | ELG1 DNA repair | SMN2 splice up
Cc1ccc(C(=O)Nc2nccs2)cc1S(=O)(=O)N1CCCCC1 | 0 | 16.9µM | 0 | 0 | 0 | 0
C=CC1CO1 (centres undefined) | - | - | - | - | - | 0
O=C(CC12CC3CC(CC(C3)C1)C2)NCc1ccc(F)cc1 | 0 | 0 | 0 | 0 | 0 | -
CCCN1C(=O)c2ccccc2CC1(C)C(=O)NC1CCCCC1 (centres undefined) | - | 0 | - | - | - | 0
Cc1c(C(=O)NC2CCCCC2)oc2ccc(F)cc12 | ? | 12µM | ? | ? | ? | -
CCOC(=O)N/N=C/c1cccc(Cl)c1Cl | 0 | 21.3µM | 0 | 0 | ? | ?
COc1ccc(C)c2sc(N(Cc3cccnc3)C(=O)C3CCCCC3)nc12 | - | 0 | - | - | - | -
COc1cc2[nH]c(=O)n(CCCC(=O)N(C)Cc3ccccc3)c(=O)c2cc1OC | - | 0 | - | - | - | 0
Cn1c(COc2ccccc2Br)nc2ccccc21 | ? | 6.75µM | 10.3µM | 2.51µM | ? | -
Cc1ccnc(NC(=O)/C=C/c2ccccc2[N+](=O)[O-])c1 | 0.562µM | 3.38µM | 2.59µM | 2µM | ? | 2.82µM
CCN(C(=O)c1cccn(Cc2cccc(Cl)c2)c1=O)c1ccccc1 | - | 0 | - | - | - | -
O=C(O)c1ccc(NC2=Nc3cccc4cccc2c34)cc1 | 1.6µM | ? | 0 | 1.6µM | ? | -
COc1ccccc1N1CCN(C(=O)C(CCSC)NS(=O)(=O)c2ccc3c(c2)oc(=O)n3C)CC1 (centres undefined) | - | 0 | - | - | - | -
c1ccc(Cn2c(-c3cccs3)nc3nc4ccccc4nc32)cc1 | 0 | 15µM | 0 | 0 | 0 | 0
Cc1cccc(-n2ncc(C(=O)NCc3ccccn3)c2C2CCN(C(=O)OC(C)(C)C)CC2)c1 | - | 0 | - | - | - | -
CCC1CCCCN1CCCNC(=O)Cn1ncn2nc(-c3ccc(OC)cc3)cc2c1=O (centres undefined) | ? | 24µM | ? | 0 | ? | -
CC(C)(C)OC(=O)NCc1ccc(CNC(=O)c2nc[nH]c2C(=O)N2CCN(C(=O)OC(C)(C)C)CC2)cc1 | 0 | 0 | 0 | 0 | 11.6µM | -
O=C(CSc1nnc2n1CCCCC2)Nc1ccc(N2CCOCC2)cc1 | 0 | 16.9µM | 0 | 0 | 0 | -
CC(C)c1ccccc1NC(=O)CN(c1ccccc1)S(=O)(=O)N(C)C | - | 0 | - | - | - | 0
CCOc1ccc2nc(NC(=S)NCc3ccccc3)sc2c1 | 0 | 0 | 0 | 0 | ? | 0
COc1ccc(N2CCN(C(=O)CSc3nnc4n3C(C)(C)Cc3ccccc3-4)CC2)cc1 | 0 | 0 | 0 | 0 | 20.6µM | 0
Oc1ccccc1OCc1nc2ccccc2s1 | 0 | 5.4µM | 8.2µM | 0 | ? | 32µM
O=C(Nc1cccc(S(=O)(=O)NC2=NCCC2)c1)c1ccc(OC(F)F)cc1 | 0 | 10.7µM | 0 | 0 | ? | -
O=C(Nc1nc(-c2cc3ccccc3oc2=O)cs1)c1ccc(Br)o1 | 0 | 0 | 0 | 0 | 0 | 0
Cc1c(CCC(=O)N2CCC(C(=O)NCCCCCC(=O)O)CC2)c(=O)oc2cc3oc4c(c3cc12)CCCC4 | 0 | 13µM | 0 | 0 | 0 | -
SMILES | Rab9 promoter act | FLuc modulator | ELG1 genotox | NPC1 prom act | ELG1 DNA repair | SMN2 splice up
O=C(c1ccccc1)c1cnc(-c2ccccc2)s1 | 0.32µM | 1.2µM | 2.1µM | 0.5µM | ? | 13µM
COc1ccc(OC)c(NC(=O)c2nnn(Cc3ccc(Br)cc3F)c2N)c1 | 0 | 0 | 0 | 0 | 20.6µM | 0
COc1ccc(OC)c(NC(=O)c2ccc(CSc3nnc(C)s3)cc2)c1 | 0 | ? | 0 | 0 | 0 | 0
O=C(O)CCC(=O)c1ccc2c(c1)OCCO2 | 0 | 0 | 0 | 0 | 0 | 0
Cc1ccc(NC(=O)c2nc[nH]c2C(=O)NCCCCCCNC(=O)c2[nH]cnc2C(=O)Nc2ccc(C)cc2)cc1 | - | - | 0 | - | ? | -
C/C=C/c1ccc(OCCSc2nc(C)cc(=O)[nH]2)c(OC)c1 | 0 | 13µM | ? | 0 | ? | 0
CCc1noc(C)c1C(=O)N(CC)CC(=O)Nc1ccccc1C(F)(F)F | 0 | 0 | 0 | 0 | 0 | -
CN(C)CCCNc1ncnc2c1cnn2-c1ccccc1 | 0 | ? | ? | 0 | ? | 0
COc1ccc(Cl)cc1NC(=O)CCn1nc(C)cc1C | - | 0 | - | - | - | -
